Consider seven compounds from PubChem BioAssay (EPA / NIEHS).

The nature of test [1]: APR_HepG2_NuclearSize_24hr: Apredica 24-hour HepG2 Assay for Nuclear Size (AID 2282907). Conditions: high-content imaging, actives raise or lower the signal. In a few lines: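 After fixation and permeabilization, 24-hr-treated HepG2 cells were stained with Hoechst 33342 and imaged on an ArrayScan (20x). Doses spanned 0.39–200 uM in duplicate. Nuclear diameter changes in either direction were fitted relative to 0.5% DMSO controls.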

The nature of test [2]: APR_HepG2_CellLoss_24hr: Apredica 24-hour HepG2 Assay for Cell Loss (AID 2282908).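 For AC50: fit in both directions so a hit may be cell loss or gain.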 Conditions: high-content imaging. In short, it runs like this: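 Duplicate wells received compound at ten concentrations (0.39–200 uM; final DMSO 0.5% v/v). After fixation with formaldehyde, nuclei stained with Hoechst 33342 were imaged at 20x. Loss or gain of cell count was fitted relative to DMSO controls.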

Test [3] in a line: APR_HepG2_MicrotubuleCSK_24hr: Apredica 24-hour HepG2 Assay for Microtubule CSK Stabilty (AID 2282909). Conditions: HepG2 microtubule cytoskeleton imaging, actives raise or lower the signal. In short, it runs like this:
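Microtubule stability is scored from tubulin immunofluorescence in fixed HepG2 cells imaged at 20x. Cells receive ten compound concentrations up to 200 uM for 24 h; taxol and DMSO serve as positive and negative controls.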

A short description of test [4]: APR_HepG2_MitoticArrest_24hr: Apredica 24-hour HepG2 Assay for Mitotic Arrest (AID 2282910). Conditions: high-content imaging, actives raise or lower the signal. In short, it runs like this: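 High-content imaging of fixed HepG2 cells labeled with Hoechst 33342 and anti-phospho-histone H3, after 24 h treatment. Ten concentrations 0.39 to 200 uM in duplicate, final DMSO 0.5%; changes fitted both directions relative to DMSO.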

Test [5] in a line: APR_HepG2_MitoMembPot_24hr: Apredica 24-hour HepG2 Assay for Mitochondrial Membrane Potential (AID 2282911). Particulars: imaging, actives raise or lower the signal. In short, it runs like this:
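HepG2 cells exposed 24 h to 0.39–200 uM compounds in duplicate, 0.5% v/v DMSO final. MitoTracker Red CMXRos 250 nM loaded 30 min before formaldehyde fixation; high-content imaging at 20x, bidirectional fit versus DMSO.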

Test [6] in a line: APR_HepG2_MitoMass_24hr: Apredica 24-hour HepG2 Assay for Mitochondrial Mass (AID 2282912). Particulars: high-content imaging, actives raise or lower the signal. In a few lines:
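Readout: fluorescence of MitoTracker Red CMXRos (250 nM, added 30 min pre-fixation) in fixed HepG2 cells imaged by HCS. Exposure lasted 24 hr at 0.39–200 uM; increases and decreases were both fitted relative to DMSO.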

Test [7] can be described thus: APR_HepG2_p53Act_24hr: Apredica 24-hour HepG2 Assay for p53 Activation (AID 2282913).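 Note: p53 protein immunofluorescence averaged per cell in HepG2 with Hoechst nuclei.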 Particulars: high-content imaging, actives raise or lower the signal. In a few lines: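 HepG2 cells exposed 24 h to compounds at 0.39–200 uM in duplicate, 0.5% v/v DMSO final; fixed, permeabilized, stained with anti-p53 antibody and Hoechst 33342; fluorescence imaging; bidirectional curve fit versus DMSO.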

Test [8] can be described thus: APR_HepG2_CellCycleArrest_72hr: Apredica 72-hour HepG2 Assay for Cell Cycle Arrest (AID 2282914). Conditions: high-content imaging, actives raise or lower the signal. In short, it runs like this: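 HepG2 cells exposed 72 h in duplicate to 0.39–200 uM compound, 0.5% DMSO final. Formaldehyde-fixed, Hoechst 33342-stained nuclei imaged at 20x, six fields per well; DNA content per valid cell quantified by cell-cycle image analysis, bidirectional fit versus DMSO.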

A short description of test [9]: APR_HepG2_CellLoss_72hr: Apredica 72-hour HepG2 Assay for Cell Loss (AID 2282915). Particulars: high-content imaging. In short, it runs like this:
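Cell number comes from Hoechst 33342-labelled nuclei, imaged at 20x after 3.7% formaldehyde fixation. Dosing was 0.39–200 uM, ten concentrations in duplicate, 0.5% DMSO final, for 72 h. Bidirectional fit relative to DMSO baseline.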

Test [10] in a line: APR_HepG2_P-H2AX_72hr: Apredica 72-hour HepG2 Assay for H2AX Phosphorylation (AID 2282916).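 Note: phospho-histone H2A.x immunostain intensity per cell marking DNA damage.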 Particulars: imaging, actives raise or lower the signal. In short, it runs like this: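 Phospho-H2A.x imaging endpoint in HepG2 after 72 hr compound exposure (0.39–200 uM, duplicate wells). Activity derived by bidirectional curve fitting with DMSO as baseline.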
Test [11] is described as follows: APR_HepG2_MitoMembPot_72hr: Apredica 72-hour HepG2 Assay for Mitochondrial Membrane Potential (AID 2282917). Particulars: imaging, actives raise or lower the signal. In a few lines:
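Membrane potential read by MitoTracker Red CMXRos (250 nM, 30 min, pre-fixation) fluorescence imaging of HepG2 after 72 hr exposure. Ten concentrations, 0.39–200 uM, duplicate wells, 0.5% DMSO; fitted in both directions against DMSO baseline.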

The nature of test [12]: APR_HepG2_MicrotubuleCSK_72hr: Apredica 72-hour HepG2 Assay for Microtubule CSK Stabilty (AID 2282919). Conditions: HepG2 microtubule cytoskeleton, high-content imaging, actives raise or lower the signal. In a few lines: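 High-content imaging of alpha-tubulin staining in fixed HepG2 cells after 72 hr treatment with ten concentrations from 0.39 to 200 uM (0.5% DMSO). Fitting was bidirectional against DMSO; taxol served as positive control.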

Test [13] is described as follows: APR_HepG2_P-H2AX_24hr: Apredica 24-hour HepG2 Assay for H2AX Phosphorylation (AID 2282920). Particulars: high-content imaging, actives raise or lower the signal. In a few lines: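 HepG2 cells dosed 24 h at 0.39–200 uM (10 points, duplicate, 0.5% DMSO final). Formaldehyde-fixed and permeabilized, then immunostained for phospho-H2A.x with Hoechst. Fluorescence quantified by high-content imaging, fitted bidirectionally versus DMSO.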

Test [14] can be described thus: APR_HepG2_StressKinase_72hr: Apredica 72-hour HepG2 Assay for Stress Kinase (AID 2282921). Particulars: HepG2 stress kinase (phospho-c-Jun) imaging, actives raise or lower the signal. In short, it runs like this:
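Stress kinase signal reflects nuclear phospho-c-Jun staining in fixed, permeabilized cells exposed 72 h to compound at 0.39–200 uM; DMSO-normalized, fitted for increases or decreases.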

Test [15] in a line: APR_HepG2_StressKinase_24hr: Apredica 24-hour HepG2 Assay for Stress Kinase (AID 2282922). Conditions: HepG2 stress kinase (phospho-c-Jun) imaging, actives raise or lower the signal. In short, it runs like this: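 High-content imaging of phospho-c-Jun immunofluorescence in fixed, permeabilized HepG2 cells after 24 h dosing. Ten concentrations, 0.39 to 200 uM, run in duplicate at 0.5% v/v DMSO; gain or loss of signal versus DMSO.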

A short description of test [16]: APR_HepG2_p53Act_72hr: Apredica 72-hour HepG2 Assay for p53 Activation (AID 2282923).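 Note: average cellular p53 protein immunofluorescence intensity in HepG2 cells.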 Conditions: high-content imaging, actives raise or lower the signal. In a few lines:
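Fixed-cell p53 staining (sheep primary, Cy5 secondary) measured by fluorescence imaging following 72 hr treatment at 0.39–200 uM in 0.5% DMSO; DMSO served as negative control and baseline.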

The nature of test [17]: APR_HepG2_MitoMass_72hr: Apredica 72-hour HepG2 Assay for Mitochondrial Mass (AID 2282924).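 Note: MitoTracker Red CMXRos stain intensity per cell imaged as mitochondrial mass.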 Conditions: high-content imaging, actives raise or lower the signal. In short, it runs like this:
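Readout is imaged MitoTracker Red (250 nM, 30 min, pre-fixation) signal, fitted bidirectionally against DMSO baseline. Human HepG2 liver cells received compound 0.39–200 uM in duplicate for 72 hr, final DMSO 0.5%.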

The nature of test [18]: APR_HepG2_NuclearSize_72hr: Apredica 72-hour HepG2 Assay for Nuclear Size (AID 2282925). Conditions: high-content imaging, actives raise or lower the signal. In a few lines:
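Nuclear size was read by high-content imaging of Hoechst 33342 stain after formaldehyde fixation. Compounds ran 72 h on HepG2 at 0.39 to 200 uM, with final DMSO 0.5% v/v. Curves fitted both directions relative to DMSO control.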

The nature of test [19]: APR_HepG2_MitoticArrest_72hr: Apredica 72-hour HepG2 Assay for Mitotic Arrest (AID 2282918). Conditions: high-content imaging, actives raise or lower the signal. In short, it runs like this: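 HepG2 cells treated 72 h at 0.39–200 uM, 0.5% DMSO final; formaldehyde-fixed, stained with Hoechst 33342 and phospho-histone H3 antibody, imaged by high-content fluorescence; bidirectional fit versus DMSO.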

The source made the active and inactive calls. Rule for the calls: active = hit-call score of the fitted dose curve at least 0.9, where 1 is the maximum; inactive = score below 0.9.

For `CCC(=O)O[C@H]1CC[C@H]2[C@@H]3CCC4=CC(=O)CC[C@]4(C)[C@H]3CC[C@]12C`, the call in test [1], in test [3], in test [5], in test [7], in test [8] and in test [14] was inactive. Also, in [15], the compound was classed as inactive. The AC50 (in general, the concentration at which the activity in the assay is half-maximal) in test [2] is 107 µM (active); in test [4], 116 µM (active); in [6] it was 107 µM (active); in test [9], 125 µM (active); in test [10], 86.5 µM (active); in test [11], 114 µM (active). Besides, the AC50 is 158 µM (active) in test [12]; 108 µM (active) in test [13]; 89.9 µM (active) in test [16]; 92.1 µM (active) in test [17]; 50.8 µM (active) in test [18].

With `C=CC(N)=O`, the compound was classed as inactive in test [1], in test [2], in test [3], in test [4], in test [5] and in test [6]. Besides, the compound was called inactive in test [7], in [9], in test [10], in [11], in test [19] and in [12]. Also, the outcome in test [13], in test [14], in [15], in test [17] and in [18] was inactive.

`O=C(O)C(F)(F)C(F)(F)C(F)(F)C(F)(F)C(F)(F)C(F)(F)C(F)(F)C(F)(F)F`: the outcome in test [1], in [3], in test [5], in test [8], in test [10] and in test [11] was inactive. The outcome in test [12], in test [13], in test [14], in test [15], in test [17] and in test [18] was inactive. The AC50 in [2] is 104 µM (active); in test [4], 139 µM (active); in [6], 107 µM (active); in test [7], 114 µM (active).

Turning to `Cc1ccc(O)c(C)c1`, the compound was classed as inactive in [1], in test [2], in test [3], in test [4], in [5] and in test [6]. In addition, the result in test [7], in test [8], in test [10], in test [11], in test [19] and in test [12] was inactive. Further, the call in test [13], in test [14], in [15], in test [16], in test [17] and in [18] was inactive.

Take `Clc1ccc(C(Cl)(Cl)Cl)cc1`: the call in test [1], in test [2], in test [3], in [4], in test [5] and in test [6] was inactive. For the same compound, the compound was called inactive in test [7], in test [8], in [9], in test [10], in test [11] and in test [12]. Besides, the result in test [13], in [14], in [15], in test [17] and in [18] was inactive.

Turning to `O=NN(c1ccccc1)c1ccccc1`, the call in test [1], in [2], in [3], in [4], in test [5] and in test [6] was inactive. The compound was called inactive in test [7], in [9], in test [10], in test [19], in test [12] and in [13]. Also, the result in test [14], in test [15], in test [17] and in test [18] was inactive. In addition, the AC50 in test [11] was 0.0668 µM (active).

Turning to `ClC1=C(Cl)[C@]2(Cl)[C@@H]3[C@@H]4C[C@@H]([C@H]5O[C@@H]45)[C@@H]3[C@@]1(Cl)C2(Cl)Cl`, the call in test [1], in test [3], in test [4], in test [5], in [6] and in [7] was inactive. For the same compound, the call in [11], in test [12], in test [13], in test [14], in [15] and in test [16] was inactive. For the same compound, the compound was called inactive in test [17] and in test [18]. Also, the AC50 was 31.6 µM (active) in test [2], 39.2 µM (active) in test [8], 41 µM (active) in test [10] and 32.6 µM (active) in test [19].
